From PubChem
The entries come from a sample that favours hits as a whole.
NOMO-1 viab: STK33 inhibitor candidate reducing NOMO-1 cell viability. NOMO-1 AML viability, CellTiter-Glo luminescence, 72 h. inhibition, % (no concentration beside the values). actives 7.5% (n = 37,000); in the data active = inhibition above about 80%; inconclusive = no clear call, values can overlap the other calls
STK33 inh: blocks human STK33 kinase activity; ADP-Glo luminescence, MBP substrate; inhibition, % at 12.5 µM; actives 0.44% (n = 27,000); AID 2322; in the data active = inhibition above about 20%; inconclusive = no clear call, values can overlap the other calls
Target sequence (Q9BYT3 whole entry, looked up): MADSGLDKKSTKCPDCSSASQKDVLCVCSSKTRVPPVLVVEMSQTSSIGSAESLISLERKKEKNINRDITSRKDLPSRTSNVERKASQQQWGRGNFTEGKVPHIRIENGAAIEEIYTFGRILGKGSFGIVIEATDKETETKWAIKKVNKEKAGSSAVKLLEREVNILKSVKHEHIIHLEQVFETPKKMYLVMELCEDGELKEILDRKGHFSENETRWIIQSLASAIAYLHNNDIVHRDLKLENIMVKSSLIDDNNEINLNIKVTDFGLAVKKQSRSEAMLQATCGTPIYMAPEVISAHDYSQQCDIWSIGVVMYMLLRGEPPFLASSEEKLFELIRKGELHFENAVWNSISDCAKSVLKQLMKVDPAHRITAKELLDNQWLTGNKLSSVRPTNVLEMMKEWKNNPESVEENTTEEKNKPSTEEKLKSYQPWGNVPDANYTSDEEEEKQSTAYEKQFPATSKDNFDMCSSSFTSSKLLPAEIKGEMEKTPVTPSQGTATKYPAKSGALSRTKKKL
mut p53 react: mutant p53 pathway reactivation. activation, % at 9.98 µM. SW480 PUMA-promoter luciferase. actives 1.5% (n = 28,000); in the data active = activation above about 52%; inconclusive = no clear call, values can overlap the other calls
ID4 binder: binds human ID4 protein on microarray. P47928. small molecule microarray, Flag-ID4 binding, fluorescence F/B. calls only. actives 1.2% (n = 31,000). AID 624137; call rule not given here;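 note: a binder raises fluorescence above local background on the spot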
Numbers stand for hits; 0 = inactive; ? = inconclusive; - = no result given; + = active, no number.

SMILES	NOMO-1 viab	STK33 inh	mut p53 react	ID4 binder
CN1CCN(CC(=O)N2N=C(c3c(-c4ccccc4)c4cc(Cl)ccc4[nH]c3=O)CC2c2ccccc2)CC1 (stereo unspecified)	124.3	0	0	0
COc1ccc(CN(C)C[C@@H]2Oc3ccc(NS(=O)(=O)c4ccc(Cl)cc4)cc3C(=O)N([C@H](C)CO)C[C@@H]2C)cc1	0	-	0	0
COc1ccc(S(=O)(=O)Nc2cccc3c2O[C@@H](CN(C)Cc2ccc(Oc4ccccc4)cc2)[C@@H](C)CN([C@@H](C)CO)C3=O)cc1	0	-	0	-
C[C@@H]1CN([C@@H](C)CO)C(=O)c2cccc(NC(=O)Nc3ccc4c(c3)OCO4)c2O[C@H]1CN(C)C	0	-	74	0
CC1CC[C@]2(C(=O)O)CC[C@]3(C(=O)O)C(=CCC4[C@@]5(C)CC[C@H](O[C@@H]6O[C@H](CO)[C@@H](O)[C@H](O)[C@H]6O)C(C)(C)C5CC[C@]43C)C2C1C (stereo partly specified)	0	0	-	-
COc1ccc(-n2c(=S)[nH]c3cc(C(=O)NC4CCCC(C)C4C)ccc3c2=O)c(OC)c1 (stereo unspecified)	87.4	-	-	-
COc1ccc(OCC(=O)Nc2sc(C)c(C)c2C(N)=O)cc1	0	0	0	0
C[C@@H]1CN([C@@H](C)CO)C(=O)Cc2cc(NC(=O)C3CC3)ccc2O[C@@H]1CN(C)Cc1ccc(-c2ccccc2)cc1	0	0	0	-
C[C@@H]1CN([C@@H](C)CO)C(=O)c2cc(NS(=O)(=O)c3cn(C)cn3)ccc2O[C@@H](C)CCCCO[C@@H]1CN(C)S(=O)(=O)c1cn(C)cn1	-	-	0	0
C[C@@H]1CCCCO[C@H](CN(C)C(=O)Nc2ccc(C(F)(F)F)cc2)[C@@H](C)CN([C@H](C)CO)C(=O)c2cc(NS(=O)(=O)c3ccc(Cl)cc3)ccc2O1	120	0	0	-
Cc1nc(S(=O)(=O)N[C@H]2CCN(Cc3ccc(OCCO)cc3)C2)cn1C	-	0	-	-
c1cnc2c(OCc3nc4ccccc4[nH]3)cccc2c1	0	0	0	0
CCOc1ccc(NC(=O)CSc2nc3ccccc3o2)cc1	0	0	0	0
Cn1c(SCC(=O)Nc2ccccc2C(F)(F)F)nnc1-c1ccc(F)cc1	0	0	0	0
C[C@H](CO)N1C[C@H](C)[C@H](CN(C)C)OCCCC[C@H](C)Oc2ccc(NS(=O)(=O)c3cn(C)cn3)cc2C1=O	-	-	0	0
C[C@@H]1CN([C@@H](C)CO)C(=O)Cc2cc(NC(=O)Nc3cccc4ccccc34)ccc2O[C@@H]1CN(C)Cc1ccc(Cl)c(Cl)c1	129	0	-	-
C[C@@H]1CN([C@H](C)CO)C(=O)c2cccc(NC(=O)Nc3ccc(C(F)(F)F)cc3)c2O[C@@H]1CN(C)Cc1ccc(Cl)c(Cl)c1	0	-	-	-
Cc1ccc(S(=O)(=O)Nc2ccc3c(c2)CC(=O)N([C@H](C)CO)C[C@H](C)[C@H](CN(C)C(=O)NC(C)C)O3)cc1	0	0	-	-
C[C@H]1CN([C@@H](C)CO)C(=O)c2cccc(NC(=O)Nc3ccc(F)cc3)c2O[C@H]1CN(C)S(=O)(=O)c1ccc(Cl)cc1	100	-	-	-
C[C@H]1CN([C@@H](C)CO)C(=O)c2cc(NS(=O)(=O)c3cccs3)ccc2O[C@H]1CN(C)Cc1ccc(-c2ccccc2)cc1	0	-	0	0
C[C@H](CO)N1C[C@H](C)[C@H](CN(C)Cc2ccc(C(=O)Nc3ccccc3N)cc2)Oc2ccc(NS(=O)(=O)c3ccccc3)cc2C1=O	109.1	-	-	-
CCN(CC)C(=S)CSc1nc(-c2ccccc2)cc(-c2ccco2)c1C#N	88	-	-	-
C[C@H]1CN([C@@H](C)CO)C(=O)CCCn2cc(nn2)CO[C@H]1CN(C)S(=O)(=O)c1cn(C)cn1	-	0	0	0
C[C@H]1CN([C@@H](C)CO)C(=O)Cc2cc(NC(=O)CCC(F)(F)F)ccc2O[C@H]1CN(C)S(=O)(=O)c1ccc(F)cc1	126	0	-	-
CC(C)NC(=O)Nc1cccc2c1O[C@@H](CN(C)S(=O)(=O)c1ccc(Cl)cc1)[C@@H](C)CN([C@H](C)CO)C2=O	0	-	-	-
SMILES	NOMO-1 viab	STK33 inh	mut p53 react	ID4 binder
C[C@H]1CN([C@@H](C)CO)C(=O)c2cccc(NC(=O)Nc3ccc4c(c3)OCO4)c2O[C@@H]1CN(C)S(C)(=O)=O	0	0	-	-
C[C@H](NC(=O)C[C@@H]1C=C[C@H](NC(=O)C2CCC2)[C@@H](CO)O1)c1ccccc1	-	-	-	0
COc1ccc(NC(=O)CSc2ncnc3sc4c(c23)CCC(C)C4)c([N+](=O)[O-])c1 (stereo unspecified)	0	0	0	0
COc1ccc(S(=O)(=O)Nc2ccc3c(c2)CC(=O)N([C@H](C)CO)C[C@@H](C)[C@H](CN(C)Cc2ccc(Cl)c(Cl)c2)O3)cc1	112	0	-	-
Cc1ccc(S(=O)(=O)Nc2cccc3c2O[C@H](CN(C)Cc2ccc(Oc4ccccc4)cc2)[C@@H](C)CN([C@H](C)CO)C3=O)cc1	99	-	-	-
C[C@H]1CN([C@@H](C)CO)C(=O)c2cc(NS(=O)(=O)c3ccc(F)cc3)ccc2O[C@@H]1CN(C)Cc1ccc(C(F)(F)F)cc1	0	0	-	-
Cc1ccc(S(=O)(=O)Nc2cccc3c2O[C@@H](CN(C)Cc2ccc(-c4ccccc4)cc2)[C@@H](C)CN([C@@H](C)CO)C3=O)cc1	91	-	-	-
COc1ccc(/C=C2\C(=O)c3ccccc3OC2c2ccccc2)cc1 (stereo unspecified)	120	-	-	-
COC(=O)[C@@]1(Cc2ccccc2)N=C(c2ccc(OCCCO)cc2)O[C@H]1c1ccccc1CN=[N+]=[N-]	-	0	-	0
Cc1cc(C)c2c(/N=N/N3CCCCCC3)[nH]nc2n1	0	-	-	-
C[C@H](NC(=O)C[C@H]1C=C[C@@H](NC(=O)C2CC2)[C@H](CO)O1)c1ccccc1	-	-	-	0
Cc1ccc(S(=O)(=O)N(C)C[C@H]2Oc3c(NC(=O)Nc4ccc(C(F)(F)F)cc4)cccc3C(=O)N([C@H](C)CO)C[C@@H]2C)cc1	0	-	-	-
COc1ccc(NC(=O)Nc2cccc3c2O[C@H](CN(C)Cc2ccc(C(=O)Nc4ccccc4N)cc2)[C@@H](C)CN([C@@H](C)CO)C3=O)cc1	127.6	-	-	-
Oc1c(C(c2ccncc2)N2CCCC2)ccc2cccnc12 (stereo unspecified)	143	-	-	-
COc1c(C=O)c(O)cc2c1C(=O)c1ccccc1C2=O	96	85	0	0
CC(C)NC(=O)Nc1cccc2c1O[C@@H](CN(C)Cc1ccc(C(=O)Nc3ccccc3N)cc1)[C@@H](C)CN([C@@H](C)CO)C2=O	141	-	-	-
CC(Oc1ccc(Br)cc1)C(=O)Nc1ccccc1[N+](=O)[O-] (stereo unspecified)	0	0	0	0
O=C(CSc1nc2ccc([N+](=O)[O-])cc2[nH]1)Nc1cc(C(F)(F)F)cc(C(F)(F)F)c1	130	0	0	0
C[C@H](CO)N1C[C@H](C)[C@@H](CN(C)Cc2ccc(C(F)(F)F)cc2)Oc2ccc(NS(=O)(=O)c3cccs3)cc2C1=O	0	-	-	-
O=C(c1ccccc1)N1CN(C2CCCCC2)Cc2c1sc1c2CCCC1	116	-	-	-
COc1ccc(NC(=O)Nc2cccc3c2O[C@H](CN(C)Cc2ccc(C(=O)Nc4ccccc4N)cc2)[C@@H](C)CN([C@H](C)CO)C3=O)cc1	128.3	-	-	-
COc1cccc(S(=O)(=O)N(C)C[C@H]2Oc3ncc(C#CC(C)C)cc3C(=O)N([C@@H](C)CO)C[C@H]2C)c1	-	-	0	-
CCC(=O)N(C)C[C@H]1Oc2ncc(-c3ccccc3C)cc2C(=O)N([C@H](C)CO)C[C@@H]1C	-	-	-	0
C[C@@H]1CN([C@H](C)CO)C(=O)c2cc(NC(=O)Nc3ccc4c(c3)OCO4)ccc2O[C@H]1CN(C)Cc1ccc(Oc2ccccc2)cc1	0	0	-	-
C=C1C(=O)O[C@@H]2C3C(=C(C)[C@@H](O)[C@@H](OC(=O)/C(=C/C)COC(C)=O)[C@@H]12)C(=O)[C@H]1O[C@@]31C (stereo partly specified)	119	0	-	0
Cc1noc(C)c1NC(=O)Nc1ccc2c(c1)CC(=O)N([C@@H](C)CO)C[C@H](C)[C@H](CN(C)C(=O)Nc1ccc(F)cc1)O2	0	0	-	-
